PubChem BioAssay (EPA / NIEHS)
Several values for one entry are separate records, joined by “and”; a condition that tells them apart may be missing. Equal values may be shown once. Activity calls are given as the source filed them. The calls were made as follows: active = hit-call score of the fitted dose curve at least 0.9, where 1 is the maximum; inactive = score below 0.9.

Read-out: Early growth response protein 1 (EGR1) transcription factor, EGR1 (gene 1958)
Experiment: LTEA_HepaRG_EGR1: Life Technologies and Expression Analysis (LTEA) Assay for Early growth response protein 1 (EGR1) transcription factor using HepaRG (AID 2283490)
Details: mRNA level, 48 h; actives raise or lower the signal
Protocol: LTEA_HepaRG is a cell based, multiplexed-readout assay that uses HepaRG, a human liver cell line, with measurements taken at 48 hours after chemical dosing on a 96-well plate.LTEA_HepaRG_EGR1 is one of 102 assay component(s) measured in the LTEA HepaRG cell culture assay. It is a marker of Cell proliferation, survival, death.Data from the assay component LTEA_HepaRG_EGR1 was analyzed into 1 endpoint. This assay endpoint, LTEA_HepaRG_EGR1, was analyzed with bidirectional fitting relative to DMSO as the negative control and baseline of activity. Using a type of inducible reporter, measures of mRNA induction for gain or loss-of-signal activity can be used to understand regulation of transcription factor activity. To generalize the intended target to other relatable targets, this assay endpoint is annotated to the dna binding intended target family, where the subfamily is zinc finger.
A total of 1060 chemcials from the ToxCast library were tested in eight-point concentration-response experiments. Cell culture and cytotoxicity assays were conducted at Thermo Fisher Scientific's Custom Services facility (Madison, WI). A single lot of human HepaRG cells (Thermo Fisher Scientific, Frederick, MD) was used for the cell culture experiments. 96-well format collagen type I coated plates of human HepaRG cells were prepared using established methods. Briefly, cryopreserved HepaRG cells were thawed, plated at a density of approximately 100,000 cells/well in HepaRG Thaw, Plate, and General Purpose media (HPRG770, Thermo Fisher Scientific), and incubated for 48 hours. 0.5% DMSO was selected as vehicle control to balance the requisite need of DMSO in HepaRG cultures to maintain differentiation (for example, baseline metabolism, proportions of hepatocytes vs. cholangiocytes), while enabling further hepatic receptor pathway activation (for example, PXR and CAR) in response to chemical exposure. 48 hours after plating, the culture medium was replaced with HepaRG Serum-Free Incudtion Media. Cells were exposed to each test chemical in duplicate and maintained in CO2 incubators for another 48 hours. Chemical plates were thawed to room temperature and 200x concentrations of treatment groups were prepared. 8-point conentration-reponse curves were made with the highest exposure at 100 uM, followed by half-log dilutions, all in 0.5% DMSO. Each test plate contained variouse controls, induction positive controls (1mM phenobarbital), cytotoxicity positive controls ([…] aflatoxin B1), vehicle controls (0.5% DMSO), and total lysis controls (0.5% DMSO). Cell morphology images were taken using an Essen IncuCyte FLR automated microscope, with six 96-well plates imaged in about 24 minutes. Images were captured and exported and JPEG files. Spent culture media was transfered to black-well plates for the LDH assay, and remaining media was sorted at -80 C for later use. Cells were treated with RLT buffer and frozen until shipped for gene expression analysis. Total RNA was isolated from the cell suspension in 75 uL of Buffer RLT (Qiagen, Germantown, MD 20874) by Quintiles/Expression Analysis (Durham, NC) using a custom isolation procedure. Total RNA from each plate well was transferred to a preamplification plate. Fluidigm's 96.96 Dynamic ArrayTM (Fluidigm, Amsterdam, the Netherlands) technology was used for gene expression analyses by quantitative reverse transcription polymerase chain reaction (qRT-PCR, performed by Quintiles/Expression Analysis, Durham, NC)89. Standard TaqManTM Assays (Applied Biosystems/ThermoFisher Scientific, Foster City, CA) were used to assess the expression of 93 genes selected based on their selectivity and sensitivity to important hepatic receptors known to be modulated by environmental chemicals; importance in human hepatocyte functionality; and hepatotoxicity. […]

**Q.** How did the AC50 turn out when `C[C@]12CC[C@@H]3c4ccc(O)cc4C[C@@H](CCCCCCCCCS(=O)CCCC(F)(F)C(F)(F)F)[C@H]3[C@@H]1CC[C@@H]2O` (stereo not given in full) was run?
**A.** The AC50 was 0.119 µM (active).

**Q.** With `CCCOC(=O)NCCCN(C)C` as the compound, how does the outcome read?
**A.** Its outcome is “inactive”.

**Q.** Which outcome does the source give for `CCN(CC)C(=O)c1cccc(C)c1` here?
**A.** The outcome was “inactive”.

**Q.** `CCCCCOC(=O)COc1cc(N2C(=O)C3=C(CCCC3)C2=O)c(F)cc1Cl` was tested. Which outcome did it give?
**A.** The outcome was “inactive”.

**Q.** With `S=C(S)NCCNC(=S)S.[Mn+2].[S-]C([S-])=NCCN=C([S-])[S-].[Zn+2]` as the compound, how does the AC50 read?
**A.** Its AC50 is 3.58 µM (active) and 2.44 µM (active) and 4.53 µM (active).

**Q.** How did the outcome turn out when `c1ccc(Nc2ccccc2)cc1` was run?
**A.** The outcome was “inactive”.

**Q.** How did the outcome turn out when `CN(C)C(=O)Nc1ccc(Cl)c(Cl)c1` was run?
**A.** Its outcome is “inactive”.

**Q.** How did the outcome turn out when `CCCCOCCOCCOCc1cc2c(cc1CCC)OCO2` was run?
**A.** The outcome was “inactive”.

**Q.** `C=CCOC(Cn1ccnc1)c1ccc(Cl)cc1Cl` (stereo not given) was tested. Which outcome did it give?
**A.** The outcome was “inactive”.

**Q.** With `CCCOC(=O)c1ccc(C(=O)OCCC)nc1` as the compound, how does the outcome read?
**A.** The outcome was “inactive”.

**Q.** With `CCN(Cc1c(F)cccc1Cl)c1c([N+](=O)[O-])cc(C(F)(F)F)cc1[N+](=O)[O-]` as the compound, how does the outcome read?
**A.** Its outcome is “inactive”.

**Q.** Which AC50 does the source give for `O=C(O)C1(C(=O)Nc2ccc(Cl)cc2Cl)CC1` here?
**A.** Its AC50 is 50 µM (active).

**Q.** With `CCCN(CCC)C(=O)SCC` as the compound, how does the outcome read?
**A.** Its outcome is “inactive”.

**Q.** `CC(C)CCCCCCc1ccc(O)cc1` was tested. Which outcome did it give?
**A.** Its outcome is “inactive”.

**Q.** How did the outcome turn out when `COC(=O)CSc1cc(N=c2sc(=O)n3n2CCCC3)c(F)cc1Cl` was run?
**A.** The outcome was “inactive”.

**Q.** For `C[C@]12C[C@H](O)[C@H]3[C@@H](CCC4=CC(=O)CC[C@@]43C)[C@@H]1CC[C@@H]2C(=O)CO`, which outcome is on record?
**A.** The outcome was “inactive”.

**Q.** With `CCOC(=O)NCCOc1ccc(Oc2ccccc2)cc1` as the compound, how does the outcome read?
**A.** The outcome was “inactive”.

**Q.** Which outcome does the source give for `CCCCOC(=O)[C@@H](C)Oc1ccc(Oc2ccc(C(F)(F)F)cn2)cc1` here?
**A.** The outcome was “inactive”.

**Q.** Which outcome does the source give for `CCCCC(CC)CN1C(=O)C2C3C=CC(C3)C2C1=O` (stereo not given) here?
**A.** The outcome was “inactive”.

**Q.** Which AC50 does the source give for `S=C([S-])NCCNC(=S)[S-].[Mn+2]` here?
**A.** Its AC50 is 6.62 µM (active).

**Q.** For `COCCO`, which outcome is on record?
**A.** Its outcome is “inactive”.

**Q.** For `CCNc1nc(N)nc(Cl)n1`, which outcome is on record?
**A.** The outcome was “inactive”.

**Q.** With `CCC(C)OC(=O)N1CCCCC1CCO` (stereo not given) as the compound, how does the outcome read?
**A.** Its outcome is “inactive”.

**Q.** `Oc1ccc(C(c2ccc(O)cc2)C(Cl)(Cl)Cl)cc1` was tested. Which AC50 did it give?
**A.** The AC50 was 77.7 µM (active).

**Q.** How did the outcome turn out when `COC(=O)c1ccccc1C(=O)O` was run?
**A.** Its outcome is “inactive”.

**Q.** `OB(O)O` was tested. Which outcome did it give?
**A.** Its outcome is “inactive”.

**Q.** For `CCOC(=O)C(C)Oc1ccc(Oc2nc3ccc(Cl)cc3o2)cc1` (stereo not given), which outcome is on record?
**A.** Its outcome is “inactive”.

**Q.** `O=C(O)c1ccccc1` was tested. Which outcome did it give?
**A.** Its outcome is “inactive”.

**Q.** How did the outcome turn out when `CSC(=O)c1cccc2nnsc12` was run?
**A.** The outcome was “inactive”.

**Q.** For `N[C@@H](Cc1cc(I)c(Oc2ccc(O)c(I)c2)c(I)c1)C(=O)O`, which outcome is on record?
**A.** The outcome was “inactive”.

**Q.** How did the outcome turn out when `C#C[C@]1(O)CC[C@H]2[C@@H]3CCC4=CC(=O)CC[C@@H]4[C@H]3CC[C@@]21CC` was run?
**A.** The outcome was “inactive”.

**Q.** How did the outcome turn out when `CC(=O)S[C@@H]1CC2=CC(=O)CC[C@]2(C)[C@H]2CC[C@@]3(C)[C@@H](CC[C@@]34CCC(=O)O4)[C@H]12` was run?
**A.** The outcome was “inactive”.

**Q.** How did the outcome turn out when `COc1c(Cl)ccc(Cl)c1C(=O)O` was run?
**A.** The outcome was “inactive”.

**Q.** How did the outcome turn out when `CC1(C)C(C=C(Cl)Cl)C1C(=O)OCc1cccc(Oc2ccccc2)c1` (stereo not given) was run?
**A.** The outcome was “inactive”.

**Q.** For `CC(C)(c1ccc(O)cc1)c1ccc(O)cc1`, which outcome is on record?
**A.** Its outcome is “inactive”.

**Q.** Which AC50 does the source give for `CC(=O)[C@H]1CC[C@H]2[C@@H]3CCC4=CC(=O)CC[C@]4(C)[C@H]3CC[C@]12C` here?
**A.** The AC50 was 50 µM (active).

**Q.** `O=C(Nc1ccc([N+](=O)[O-])cc1Cl)c1cc(Cl)ccc1O` was tested. Which AC50 did it give?
**A.** The AC50 was 1.76 µM (active).

**Q.** Which outcome does the source give for `CCSC(=O)N(CC(C)C)CC(C)C` here?
**A.** Its outcome is “inactive”.

**Q.** Which outcome does the source give for `CC(C)(C)[C@@H](O)[C@@H](Cc1ccc(Cl)cc1)n1cncn1` here?
**A.** Its outcome is “inactive”.

**Q.** How did the outcome turn out when `O=C(c1ccc(O)cc1O)c1ccc(O)cc1O` was run?
**A.** Its outcome is “inactive”.
